Targets with a hit are over-represented here; the source holds about 8,800 in all. About 0.5% of all pairs of compound and target were hits.
Assays:
Assay in all cases: log2 fold change, soluble protein after heating vs DMSO (PISA); higher = thermal stabilisation; K562 lysate, 10 uM; active = over 0.2 and 3.5 SD of the protein, either way, in both replicates (recomputed)
ibrutinib = compound: C=CC(=O)N1CCC[C@@H](n2nc(-c3ccc(Oc4ccccc4)cc3)c3c(N)ncnc32)C1 [ibrutinib]
In short: (§1)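 Thermal stability, expressed as log-two fold change relative to solvent controls, is given from duplicates. Crude K562 extract in PBS pH 7.4 with 1 mM MgCl2, at 1 mg/mL protein, was treated with 10 μM compound for 30 min and heated in aliquots for 3 min across 48°C-58°C. After pooling, adjustment to 0.5% NP-40 at 4°C and centrifugation at 21,000xg for 90 min, supernatant protein was measured by TMTpro 16plex LC-MS/MS with channel sums equalised.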

ralimetinib = compound: CC(C)(C)Cn1c(N)nc2ccc(-c3[nH]c(C(C)(C)C)nc3-c3ccc(F)cc3)nc21 [ralimetinib]
In short: as §1

[1] = compound: CC(C)(O)CC(=O)NCCn1ccc2ncnc(Nc3ccc(Oc4cccc(C(F)(F)F)c4)c(Cl)c3)c21
In short: as §1

[2] = compound: CC1=C(C2=C(C=C1)C(=O)C3=CC=CC=C3N2CCCN)C
In short: as §1

[3] = compound: CC1=C(C=C(C=C1)NC(=O)C2=CC(=CC=C2)C(C)(C)C#N)NC3=CC4=C(C=C3)N=CN(C4=O)C
In short: as §1

[4] = compound: CC1=C(C=C(C=C1)NC(=O)C2=CC(=CC=C2)N(C)C)NC(=O)C3=CC=C(C=C3)O
In short: as §1

[5] = compound: CC(=O)c1cnc2ccc(-c3cc(Cl)c(O)c(Cl)c3)nc2c1N[C@H]1CC[C@H](CN(C)C)CC1
In short: as §1

[6] = compound: CC(C)C1=C2N=C(C=C(N2N=C1)NCC3=CC=CC=C3)NCCCCCCN
In short: as §1

[7] = compound: CC1=CC=C(C=C1)SC2=C3C=C(SC3=CN=C2)C(=O)N
In short: as §1

[8] = compound: CC1=C(C(CC(=O)N1)C2=CC=C(C=C2)C(F)(F)F)C(=O)NC3=C(C=C4C(=C3)C=NN4)F
In short: as §1

Sequence of UniProt P0C2W1 (P0C2W1 whole entry, looked up): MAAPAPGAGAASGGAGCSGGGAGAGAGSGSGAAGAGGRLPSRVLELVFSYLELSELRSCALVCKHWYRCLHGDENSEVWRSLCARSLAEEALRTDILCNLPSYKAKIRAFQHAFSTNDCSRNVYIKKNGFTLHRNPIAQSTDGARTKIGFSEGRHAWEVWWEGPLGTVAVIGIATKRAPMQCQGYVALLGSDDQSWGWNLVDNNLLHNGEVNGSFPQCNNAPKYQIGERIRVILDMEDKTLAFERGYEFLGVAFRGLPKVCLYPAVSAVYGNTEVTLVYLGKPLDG
Sequence of UniProt Q96PY5 (Q96PY5 whole entry, looked up): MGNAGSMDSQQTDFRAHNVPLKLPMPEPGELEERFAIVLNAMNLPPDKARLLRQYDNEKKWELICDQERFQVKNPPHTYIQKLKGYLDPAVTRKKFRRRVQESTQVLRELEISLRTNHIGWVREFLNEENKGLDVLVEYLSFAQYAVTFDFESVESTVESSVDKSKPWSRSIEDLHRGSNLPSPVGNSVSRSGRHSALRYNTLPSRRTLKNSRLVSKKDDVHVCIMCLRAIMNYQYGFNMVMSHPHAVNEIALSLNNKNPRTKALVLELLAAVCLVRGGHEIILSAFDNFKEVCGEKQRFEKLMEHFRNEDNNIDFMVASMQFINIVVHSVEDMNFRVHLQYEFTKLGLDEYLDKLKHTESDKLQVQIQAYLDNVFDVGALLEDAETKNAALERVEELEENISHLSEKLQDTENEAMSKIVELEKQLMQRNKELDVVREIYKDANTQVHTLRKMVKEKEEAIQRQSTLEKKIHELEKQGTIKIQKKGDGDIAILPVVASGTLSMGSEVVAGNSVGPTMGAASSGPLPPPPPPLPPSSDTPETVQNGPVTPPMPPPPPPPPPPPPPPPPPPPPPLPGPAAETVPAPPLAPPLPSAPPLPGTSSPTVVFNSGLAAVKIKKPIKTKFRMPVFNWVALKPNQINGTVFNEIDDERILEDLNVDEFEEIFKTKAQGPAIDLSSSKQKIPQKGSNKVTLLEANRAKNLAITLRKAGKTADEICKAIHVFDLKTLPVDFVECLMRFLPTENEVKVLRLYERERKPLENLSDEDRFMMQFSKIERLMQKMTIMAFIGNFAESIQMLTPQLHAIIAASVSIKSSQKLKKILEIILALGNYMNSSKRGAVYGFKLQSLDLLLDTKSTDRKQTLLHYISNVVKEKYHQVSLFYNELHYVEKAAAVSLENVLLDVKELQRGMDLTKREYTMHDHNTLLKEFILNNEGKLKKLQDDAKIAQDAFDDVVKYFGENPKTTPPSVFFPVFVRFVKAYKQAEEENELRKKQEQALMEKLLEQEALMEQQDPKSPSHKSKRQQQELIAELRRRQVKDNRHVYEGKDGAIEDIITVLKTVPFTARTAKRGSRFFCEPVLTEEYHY
Sequence of UniProt P28676 (P28676 whole entry, looked up): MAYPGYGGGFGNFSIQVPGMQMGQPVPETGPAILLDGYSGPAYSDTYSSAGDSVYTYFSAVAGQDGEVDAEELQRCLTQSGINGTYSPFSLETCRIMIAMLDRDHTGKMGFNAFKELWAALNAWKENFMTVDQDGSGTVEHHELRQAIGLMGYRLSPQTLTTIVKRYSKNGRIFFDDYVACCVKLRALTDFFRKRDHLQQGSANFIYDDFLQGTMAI
Sequence of UniProt P58012 (P58012 whole entry, looked up): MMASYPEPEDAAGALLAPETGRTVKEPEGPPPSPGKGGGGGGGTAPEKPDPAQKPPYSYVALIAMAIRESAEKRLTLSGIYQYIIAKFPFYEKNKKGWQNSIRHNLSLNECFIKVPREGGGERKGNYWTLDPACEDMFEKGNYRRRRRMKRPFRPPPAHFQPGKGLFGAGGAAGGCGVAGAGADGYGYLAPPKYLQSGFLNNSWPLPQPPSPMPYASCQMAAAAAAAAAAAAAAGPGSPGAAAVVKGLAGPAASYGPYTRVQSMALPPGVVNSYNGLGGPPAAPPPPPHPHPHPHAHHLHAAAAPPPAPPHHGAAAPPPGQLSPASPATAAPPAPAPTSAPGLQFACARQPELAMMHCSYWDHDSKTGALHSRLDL
Sequence of UniProt Q14153 (Q14153 whole entry, looked up): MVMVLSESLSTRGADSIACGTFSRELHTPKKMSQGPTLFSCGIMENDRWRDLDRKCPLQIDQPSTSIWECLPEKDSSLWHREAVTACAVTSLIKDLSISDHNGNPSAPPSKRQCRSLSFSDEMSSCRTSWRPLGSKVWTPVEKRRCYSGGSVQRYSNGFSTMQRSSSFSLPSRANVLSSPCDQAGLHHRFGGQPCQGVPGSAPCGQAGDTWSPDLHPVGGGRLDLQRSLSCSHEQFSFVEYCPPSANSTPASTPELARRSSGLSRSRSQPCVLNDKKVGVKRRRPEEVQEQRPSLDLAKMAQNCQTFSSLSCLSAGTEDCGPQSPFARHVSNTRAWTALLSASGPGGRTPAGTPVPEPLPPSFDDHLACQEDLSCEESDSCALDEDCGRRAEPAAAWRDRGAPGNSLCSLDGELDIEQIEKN
Sequence of UniProt P06241 (P06241 whole entry, looked up): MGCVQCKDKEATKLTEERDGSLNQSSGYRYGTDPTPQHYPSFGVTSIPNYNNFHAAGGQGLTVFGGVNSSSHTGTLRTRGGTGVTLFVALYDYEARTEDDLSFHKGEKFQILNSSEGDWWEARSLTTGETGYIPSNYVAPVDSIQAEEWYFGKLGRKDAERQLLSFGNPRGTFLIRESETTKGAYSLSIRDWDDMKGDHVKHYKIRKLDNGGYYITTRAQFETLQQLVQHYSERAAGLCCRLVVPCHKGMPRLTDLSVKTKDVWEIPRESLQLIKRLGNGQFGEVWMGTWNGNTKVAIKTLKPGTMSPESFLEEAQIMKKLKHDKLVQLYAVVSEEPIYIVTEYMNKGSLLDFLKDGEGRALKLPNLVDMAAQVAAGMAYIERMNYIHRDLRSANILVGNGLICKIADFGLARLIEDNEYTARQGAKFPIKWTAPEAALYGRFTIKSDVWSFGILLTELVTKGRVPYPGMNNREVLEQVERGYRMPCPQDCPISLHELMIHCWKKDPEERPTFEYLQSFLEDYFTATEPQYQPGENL
Sequence of UniProt Q13409 (Q13409 whole entry, looked up): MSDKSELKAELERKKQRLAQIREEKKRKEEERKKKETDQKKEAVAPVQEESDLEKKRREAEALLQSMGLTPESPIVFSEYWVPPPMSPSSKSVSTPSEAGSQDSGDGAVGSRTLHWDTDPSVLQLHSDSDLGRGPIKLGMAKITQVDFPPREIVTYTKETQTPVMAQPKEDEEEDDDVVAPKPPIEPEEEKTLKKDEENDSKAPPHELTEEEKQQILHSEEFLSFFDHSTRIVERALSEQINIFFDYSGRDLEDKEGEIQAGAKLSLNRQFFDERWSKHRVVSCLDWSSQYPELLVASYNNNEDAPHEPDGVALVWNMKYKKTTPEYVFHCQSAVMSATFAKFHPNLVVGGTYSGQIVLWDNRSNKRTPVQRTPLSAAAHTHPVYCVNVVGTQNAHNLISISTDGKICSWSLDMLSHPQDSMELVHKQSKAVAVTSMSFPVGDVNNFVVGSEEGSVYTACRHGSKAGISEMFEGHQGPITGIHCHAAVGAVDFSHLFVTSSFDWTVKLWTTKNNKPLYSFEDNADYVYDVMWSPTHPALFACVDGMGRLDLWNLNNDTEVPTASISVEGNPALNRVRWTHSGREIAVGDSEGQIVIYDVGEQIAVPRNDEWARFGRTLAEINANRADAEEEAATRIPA
Sequence of UniProt Q9UKR5 (Q9UKR5 whole entry, looked up): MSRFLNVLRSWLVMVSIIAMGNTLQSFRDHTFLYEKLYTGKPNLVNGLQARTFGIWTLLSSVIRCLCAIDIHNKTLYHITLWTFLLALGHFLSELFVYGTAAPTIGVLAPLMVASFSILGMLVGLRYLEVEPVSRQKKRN
Sequence of UniProt Q06547 (Q06547 whole entry, looked up): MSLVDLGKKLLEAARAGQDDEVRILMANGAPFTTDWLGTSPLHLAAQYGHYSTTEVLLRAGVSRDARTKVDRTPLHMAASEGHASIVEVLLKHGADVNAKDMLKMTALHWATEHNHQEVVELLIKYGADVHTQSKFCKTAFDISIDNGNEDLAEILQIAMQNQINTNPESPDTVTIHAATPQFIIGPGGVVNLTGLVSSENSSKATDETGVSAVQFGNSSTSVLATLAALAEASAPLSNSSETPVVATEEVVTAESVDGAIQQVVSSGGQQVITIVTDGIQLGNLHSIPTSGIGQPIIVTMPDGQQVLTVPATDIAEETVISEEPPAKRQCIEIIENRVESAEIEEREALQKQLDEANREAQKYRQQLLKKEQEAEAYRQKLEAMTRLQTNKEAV
Sequence of UniProt P26378 (P26378 whole entry, looked up): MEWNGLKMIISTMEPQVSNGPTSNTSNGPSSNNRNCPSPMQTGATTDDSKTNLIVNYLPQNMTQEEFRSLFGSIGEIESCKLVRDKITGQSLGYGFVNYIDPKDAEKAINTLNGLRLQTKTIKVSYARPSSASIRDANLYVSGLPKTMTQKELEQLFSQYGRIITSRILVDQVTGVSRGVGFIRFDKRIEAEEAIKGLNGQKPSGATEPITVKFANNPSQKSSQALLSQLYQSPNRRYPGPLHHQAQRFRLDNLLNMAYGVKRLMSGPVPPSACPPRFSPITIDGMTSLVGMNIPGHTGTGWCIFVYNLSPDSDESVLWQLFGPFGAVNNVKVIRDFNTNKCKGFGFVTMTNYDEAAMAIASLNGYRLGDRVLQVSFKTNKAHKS
Sequence of UniProt Q9Y6B2 (Q9Y6B2 whole entry, looked up): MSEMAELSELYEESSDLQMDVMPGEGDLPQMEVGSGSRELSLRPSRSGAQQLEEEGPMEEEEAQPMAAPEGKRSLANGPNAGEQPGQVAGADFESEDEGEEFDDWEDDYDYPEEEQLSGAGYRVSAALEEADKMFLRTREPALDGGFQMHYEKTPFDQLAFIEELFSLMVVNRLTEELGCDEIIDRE
Sequence of UniProt Q9H8W3 (Q9H8W3 whole entry, looked up): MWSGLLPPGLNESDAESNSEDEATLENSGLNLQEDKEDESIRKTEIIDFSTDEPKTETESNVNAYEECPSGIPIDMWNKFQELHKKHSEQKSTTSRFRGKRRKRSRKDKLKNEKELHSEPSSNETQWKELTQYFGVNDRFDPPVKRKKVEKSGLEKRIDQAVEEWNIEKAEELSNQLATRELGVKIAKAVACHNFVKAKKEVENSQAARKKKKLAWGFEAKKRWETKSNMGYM

Row | Target | log2 fold change (ibrutinib) | log2 fold change (ralimetinib) | log2 fold change [1] | log2 fold change [2] | log2 fold change [3] | log2 fold change [4] | log2 fold change [5] | log2 fold change [6] | log2 fold change [7] | log2 fold change [8]
1 | EWSR1 (UniProt H7BY36) | -0.288 (inactive) | -0.073 (inactive) | -0.052 (inactive) | -0.126 (inactive) | 0.071 (inactive) | 0.39 (inactive) | – | – | – | –
2 | FOXL2 (UniProt P58012) | -0.074 (inactive) | 0.264 (inactive) | -0.095 (inactive) | -0.023 (inactive) | – | 0.02 (inactive) | -0.065 (inactive) | 0.161 (inactive) | -0.035 (inactive) | –
3 | ERG28 (UniProt Q9UKR5) | 0.064 (inactive) | – | – | 0.059 (inactive) | – | – | -0.045 (inactive) | – | -0.004 (inactive) | –
4 | FAM53B (UniProt Q14153) | 0.037 (inactive) | -0.299 (inactive) | -0.084 (inactive) | 0.161 (inactive) | -0.07 (inactive) | -0.263 (inactive) | – | 0.037 (inactive) | – | 0.098 (inactive)
5 | FLT4 (UniProt P35916) | 0.062 (inactive) | 0.012 (inactive) | -0.005 (inactive) | 0.038 (inactive) | – | -0.019 (inactive) | 0.064 (inactive) | -0.057 (inactive) | 0.005 (inactive) | –
6 | FBXO45 (UniProt P0C2W1) | 0.207 (inactive) | 0.173 (inactive) | 0.045 (inactive) | – | 0.064 (inactive) | 0.018 (inactive) | 0.075 (inactive) | 0.043 (inactive) | 0.081 (inactive) | 0.015 (inactive)
7 | DTL (UniProt Q9NZJ0) | 0.012 (inactive) | 0.037 (inactive) | -0.024 (inactive) | -0.104 (inactive) | 0.071 (inactive) | -0.037 (inactive) | – | -0.05 (inactive) | – | 0.041 (inactive)
8 | EPB41, A0A2R8Y783 | 0.196 (inactive) | – | – | 0.057 (inactive) | – | – | 0.093 (inactive) | – | 0.034 (inactive) | –
9 | FAM204A (UniProt Q9H8W3) | – | -0.12 (inactive) | 0.061 (inactive) | – | 0.174 (inactive) | -0.002 (inactive) | – | -0.117 (inactive) | – | –
10 | DYRK1A isoform 2 (UniProt Q13627) | -0.063 (inactive) | 0.085 (inactive) | -0.241 (inactive) | – | 0.004 (inactive) | -0.081 (inactive) | – | 0.005 (inactive) | – | –
11 | FNDC3A (UniProt Q9Y2H6) | – | 0.118 (inactive) | -0.207 (inactive) | – | 0.027 (inactive) | 0.113 (inactive) | – | -0.093 (inactive) | – | 0.31 (inactive)
12 | EXO5 (UniProt Q9H790) | 0.111 (inactive) | 0.018 (inactive) | -0.126 (inactive) | – | 0.217 (inactive) | -0.067 (inactive) | – | -0.025 (inactive) | – | –
13 | FAT1 (UniProt Q14517) | – | -0.034 (inactive) | -0.016 (inactive) | – | 0.188 (inactive) | 0.024 (inactive) | -0.109 (inactive) | -0.05 (inactive) | -0.105 (inactive) | –
14 | FYN (UniProt P06241) | 0.79 (active) | 0.09 (inactive) | -0.13 (inactive) | -0.042 (inactive) | -0.069 (inactive) | 0.052 (inactive) | 0.046 (inactive) | 0.003 (inactive) | 0.021 (inactive) | –
15 | ELAVL4 (UniProt P26378) | – | 0.065 (inactive) | 0.064 (inactive) | -0.01 (inactive) | -0.005 (inactive) | -0.026 (inactive) | -0.04 (inactive) | 0.026 (inactive) | 0.073 (inactive) | -0.061 (inactive)
16 | FBRSL1, A0A3B3IRR3 | 0.072 (inactive) | 0.027 (inactive) | 0.008 (inactive) | 0.183 (inactive) | -0.381 (active) | 0.012 (inactive) | – | -0.075 (inactive) | – | -0.01 (inactive)
17 | GAA (UniProt P10253) | 0.013 (inactive) | 0.054 (inactive) | -0.133 (inactive) | – | 0.028 (inactive) | 0.036 (inactive) | -0.011 (inactive) | 0.009 (inactive) | -0.084 (inactive) | 0.142 (inactive)
18 | GCA (UniProt P28676) | – | – | – | – | – | – | -0.134 (inactive) | 0.191 (inactive) | 0.123 (inactive) | 0.173 (inactive)
19 | EPB41 isoform 4 (UniProt P11171) | – | -0.056 (inactive) | -0.018 (inactive) | – | 0.042 (inactive) | -0.001 (inactive) | 0.048 (inactive) | 0.148 (inactive) | -0.004 (inactive) | -0.012 (inactive)

Row | Target | log2 fold change (ibrutinib) | log2 fold change (ralimetinib) | log2 fold change [1] | log2 fold change [2] | log2 fold change [3] | log2 fold change [4] | log2 fold change [5] | log2 fold change [6] | log2 fold change [7] | log2 fold change [8]
20 | DST isoform 3 (UniProt Q03001) | 0.005 (inactive) | – | – | – | – | – | – | -0.01 (inactive) | – | –
21 | FAM76B (UniProt Q5HYJ3) | – | -0.005 (inactive) | -0.01 (inactive) | -0.02 (inactive) | 0.023 (inactive) | -0.002 (inactive) | -0.025 (inactive) | -0.06 (inactive) | -0.011 (inactive) | -0.012 (inactive)
22 | FTSJ1 isoform 2 (UniProt Q9UET6) | – | – | – | – | – | – | 0.026 (inactive) | – | 0.001 (inactive) | –
23 | EPN2 (UniProt I3L356) | 0.105 (inactive) | – | – | – | – | – | -0.021 (inactive) | – | 0.097 (inactive) | 0.102 (inactive)
24 | GAPVD1 (UniProt Q14C86) | 0.086 (inactive) | – | – | – | – | – | 0.317 (inactive) | – | -0.666 (inactive) | –
25 | GART (UniProt C9JZG2) | -0.062 (inactive) | 0.069 (inactive) | -0.068 (inactive) | – | 0.083 (inactive) | -0.052 (inactive) | 0.037 (inactive) | – | 0.022 (inactive) | -0.114 (inactive)
26 | GDE1 (UniProt Q9NZC3) | -0.047 (inactive) | 0.067 (inactive) | 0.026 (inactive) | -0.038 (inactive) | -0.036 (inactive) | -0.122 (inactive) | -0.017 (inactive) | 0.025 (inactive) | -0.014 (inactive) | –
27 | GC isoform 3 (UniProt P02774) | – | 0.051 (inactive) | -0.559 (active) | -0.148 (inactive) | -0.087 (inactive) | -0.101 (inactive) | – | – | – | –
28 | ESRRB isoform 1 (UniProt O95718) | -0.047 (inactive) | 0.035 (inactive) | -0.087 (inactive) | – | – | 0.053 (inactive) | – | -0.187 (inactive) | – | –
29 | EIF3I (UniProt Q5TFK1) | – | – | – | – | – | – | 0.266 (inactive) | – | -0.059 (inactive) | -0.661 (inactive)
30 | DYNC1I2 isoform 2 (UniProt Q13409) | -0.101 (inactive) | -0.04 (inactive) | -0.032 (inactive) | 0.083 (inactive) | -0.019 (inactive) | -0.047 (inactive) | -0.032 (inactive) | -0.017 (inactive) | 0.012 (inactive) | –
31 | EIF2AK3 (UniProt Q9NZJ5) | – | 0.039 (inactive) | -0.191 (inactive) | 0.037 (inactive) | – | -0.061 (inactive) | 0.003 (inactive) | 0.012 (inactive) | -0.07 (inactive) | -0.052 (inactive)
32 | FMNL2 isoform 3 (UniProt Q96PY5) | – | -0.02 (inactive) | 0.185 (inactive) | 0.071 (inactive) | 0.116 (inactive) | 0.048 (inactive) | -0.048 (inactive) | 0.065 (inactive) | -0.003 (inactive) | -0.056 (inactive)
33 | EID1 (UniProt Q9Y6B2) | – | -0.06 (inactive) | -0.042 (inactive) | -0.116 (inactive) | – | -0.008 (inactive) | – | -0.173 (inactive) | – | 0.05 (inactive)
34 | FOXJ2 (UniProt Q9P0K8) | -0.045 (inactive) | 0.02 (inactive) | -0.035 (inactive) | -0.129 (inactive) | – | 0.108 (inactive) | – | 0.091 (inactive) | – | 0.041 (inactive)
35 | GABPB1 isoform 3 (UniProt Q06547) | 0.085 (inactive) | 0.043 (inactive) | -0.068 (inactive) | 0.099 (inactive) | -0.051 (inactive) | -0.042 (inactive) | -0.027 (inactive) | 0.121 (inactive) | 0.03 (inactive) | –
36 | EIF2B5, A0A3B3ITK8 | – | – | – | – | – | – | 0.015 (inactive) | – | -0.104 (inactive) | 0.037 (inactive)
37 | FAM111A (UniProt Q96PZ2) | – | 0.116 (inactive) | 0.083 (inactive) | -0.106 (inactive) | -0.093 (inactive) | 0.022 (inactive) | 0.171 (inactive) | 0.125 (inactive) | -0.244 (inactive) | –
